A short description of experiment [1]: Cell Viability - N2a (AID 540).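 Also: cells exposed to compound for 40 h at 37 °C; plate controls were DMSO alone for no effect and tamoxifen control for full effect; nearly all actives have a fitted effect of over 45% in size.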 The conditions noted are these: N2a mouse neuroblastoma cell viability; at 92.2 µM (top of the series). In short, it runs like this: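 Luminescent ATP signal (CellTiter-Glo, 20 min at room temperature) served as the viability read-out after N2a cells were treated with compounds for 40 hours at 37 °C. Concentration-response data were fitted to the Hill equation for AC50.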

Experiment [2] is described as follows: Cell Viability - LYMP1-002 - Assay at 16 hr (AID 948).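 Also: 0% = DMSO alone and full effect = 92 µM tetraoctylammonium bromide.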 In short, it runs like this: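 Seed 2500 LYMP1-002 cells per well in complete medium and hold 5 hr at 37 C. Add compound across a concentration series and incubate 16 hr at 37 C. Add CellTiter-Glo, wait 30 min at room temperature, read luminescence.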
Experiment [3] in a line: MultiTox-Fluor Cytotoxicity Assay - LYMP1-002 - Dead Cells (AID 960). Also: nearly all actives have a fitted effect of over 60% in size. In short, it runs like this: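 LYMP1-002 cells 2500/well; 5 hr 37 C pre-incubation; compound 16 hr 37 C; MultiTox-Fluor reagent 60 min RT; dead-cell fluor Ex/Em 485/520. Norm. to DMSO (0%) vs 15 uM tetraoctylammonium bromide (100%); Hill AC50.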
Experiment [4] in a line: MultiTox-Fluor Cytotoxicity Assay - LYMP1-003 - Dead Cells (AID 961). Also: nearly all actives have a fitted effect of over 70% in size. Also: potency is read from the fitted curve at half-maximal effect. The method in brief:
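LYMP1-003 lymphoblastoid, 2500 cells/well, 5 hr settle then 16 hr cpd at 37 C; MultiTox-Fluor reagent 60 min RT; Ex/Em 485/520 dead-cell signal; norm. DMSO = 0%, 15 uM tetraoctylammonium bromide = 100%; Hill AC50.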

Experiment [5] in a line: MultiTox-Fluor Cytotoxicity Assay - LYMP1-003 - Live Cells (AID 962).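 Also: cells exposed to compound for 16 hours at 37 °C; 0% = DMSO only and full loss = 92 µM tetraoctylammonium bromide; cytotoxic hits lower the live-cell protease signal.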 The method in brief:
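qHTS, 1536-well; 2500 cells/well LYMP1-003; 5 hr 37 C settle; cpd 16 hr 37 C; MultiTox-Fluor reagent 60 min RT; live-cell protease fluor. 405/510; Hill-fit AC50; tetraoctylammonium bromide pos. ctrl.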

Experiment [6] can be described thus: Cell Viability - LYMP1-003 - Assay at 24 hr (AID 963).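 Also: plate controls were DMSO only for no effect and tetraoctylammonium bromide positive control for full effect.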 The method in brief:
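Cells seeded at 2500/well, 5 hr at 37 C; compounds added; 24 hr at 37 C; CellTiter-Glo added, 30 min room temperature; luminescence read. Decrease in ATP taken as cytotoxicity, AC50 from Hill modelling.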

Experiment [7] concerns the target Glucocorticoid receptor (Homo sapiens) (UniProt P04150). The experiment can be described thus: qHTS assay for small molecule agonists of glucocorticoid receptor signaling (AID 588532; active = well fitted curve in the direction sought with a large enough effect in the signal ratio, with a control signal flat; the % refers to the signal ratio;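 also: 100% = dexamethasone at 0.1 µM and 0% = DMSO only wells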). The conditions noted are these: HeLa MMTV-bla, beta-lactamase ratio, agonist, 18 h; stronger effect = higher value; percent of dexamethasone control, DMSO zero. In short, it runs like this: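 MMTV-bla HeLa, beta-lactamase reporter; medium with 1% charcoal/dextran-stripped FBS; cpds up to 92 uM, 18 h, 37 C; CCF4 readout 460/530 nm; Hill fit → EC50, efficacy vs 0.1 uM dexamethasone = 100%.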

Experiment [8] addresses Thyroid hormone receptor beta (Homo sapiens) (UniProt P10828). The experiment can be described thus: qHTS assay for small molecule agonists of thyroid hormone receptor beta signaling (AID 588545; calls by dose curve;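 also: 0% = DMSO only and 100% = 10 nM T3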). In short, it runs like this: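 TR-UAS-bla-GripTite HEK 293 cells in medium with 2% charcoal/dextran FBS, 0.1 mM NEAA and 1 mM sodium pyruvate were treated with titrated compounds for 18 hrs at 37 C. Beta-lactamase reporter was read with CCF4 dye (ex 405, em 460/530 nm); EC50 from Hill fits.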
On the technique in general: In qHTS, concentration-response curves come from the screen itself.

The nature of experiment [9]: qHTS assay for small molecule antagonists of retinoid X receptor alpha signaling (AID 588546; active = well fitted inhibition curve with a large enough effect in the signal ratio, with a control signal flat, not every such curve was filed as active; the % refers to the signal ratio;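 also: cells stimulated with 9-cis-retinoic acid as agonist; % is scaled to controls: 0 for no effect and ±100 for the full control effect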). The conditions noted are these: HEK293T RXRa-UAS-bla, beta-lactamase ratio, antagonist mode; measured here: W530 green channel, cytotoxicity proxy. In short, it runs like this:
(§1)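 Beta-lactamase reporter inhibition, read as CCF4 fluorescence ratio (ex 405, em 460/530 nm) after 2 h at RT. HEK293T UAS-bla cells, 2500/well, were stimulated with 9-cis-RA at 500 or 100 nM final alongside test compound for 18 h at 37 C.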

The target in experiment [10] is Retinoic acid receptor RXR-alpha (Homo sapiens) (UniProt P19793). The description is as above. The conditions noted are these: HEK293T RXRa-UAS-bla, beta-lactamase ratio, antagonist mode. The method in brief: as §1
For experiment [11], the target named is Thyroid hormone receptor beta (Homo sapiens) (UniProt P10828). The experiment can be described thus: qHTS assay for small molecule antagonists of thyroid hormone receptor beta signaling (AID 588547; active = well fitted inhibition curve with a large enough effect in the signal ratio, with a control signal flat, not every such curve was filed as active; the % refers to the signal ratio;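 also: cells stimulated with 0.4 nM T3 agonist during compound exposure; % is scaled to controls: 0 for no effect and ±100 for the full control effect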). The conditions noted are these: TR-UAS-bla HEK293, beta-lactamase ratio, antagonist mode, 18 h. In short, it runs like this:
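TR-UAS-bla GripTite HEK293 cells in 2% charcoal/dextran FBS medium were preincubated 4 h at 37 C, given compound (0.59 nM to 92 uM) plus 0.4 nM T3 (final) for 18 h, then CCF4 for 2 h at RT; Hill fit gave IC50.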

Experiment [12] can be described thus: qHTS assay for small molecule agonists of the antioxidant response element (ARE) signaling pathway (AID 651741; active = well fitted activation curve with a large enough effect in the signal ratio; the % refers to the signal ratio; also: potency is read from the fitted curve at half-maximal effect). In short, it runs like this: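 Compounds in DMSO are pinned onto HepG2 ARE-bla cells (2,000/well) that were preincubated 5 h; plates stay 16 h at 37 C, then beta-lactamase activity is detected with LiveBLAzer B/G substrate by fluorescence.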
Experiment [13] is described as follows: qHTS assay for small molecule disruptors of the mitochondrial membrane potential - 5 hr assay (AID 651755; calls by dose curve; also: % is scaled to controls: 0 for no effect and ±100 for the full control effect; nearly all actives have a fitted effect of over 40% in size). In short, it runs like this: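 HepG2 cells, attached overnight at 37C, were exposed to compound or DMSO for 5 hr at 37C, 5% CO2. Mito-MPS dye was then added for 30 min, and fluorescence read at 490/535 nm (monomers) and 540/590 nm (aggregates).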
For experiment [14], the target named is Peroxisome proliferator-activated receptor alpha (Homo sapiens) (UniProt Q07869). The experiment can be described thus: qHTS assay for small molecule agonists of the peroxisome proliferator-activated receptor alpha (PPARalpha) signaling pathway (AID 651778). Also: % of control where 0% means no effect. The conditions noted are these: PathHunter PPARalpha complementation, chemiluminescence, 6 h; stronger effect = higher value. The method in brief: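 Cells plated at 2,000/well and held overnight at 37 C, 5% CO2, then compound added by pin tool for 6 hr; after PathHunter detection reagent and 60 min at room temperature, chemiluminescence from enzyme complementation was read.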

The nature of experiment [15]: Cell Viability - MRC5 (AID 434; calls by dose curve;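 also: potency is read from the fitted curve at half-maximal effect; potency reflects cytotoxicity seen as loss of intracellular ATP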). The conditions noted are these: MRC5 lung fibroblast viability, qHTS. In short, it runs like this: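 MRC5 normal human lung fibroblasts (1500/well) were treated with compounds for 40 hr at 37 °C in complete medium, and viable cells were measured as intracellular ATP by CellTiter-Glo luminescence. AC50 came from Hill fits, normalized to DMSO and 100 uM tamoxifen.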

Experiment [16] in a line: Cell Viability - H-4-II-E (AID 543). Also: % is scaled to controls: 0 for no effect and ±100 for the full control effect; nearly all actives have a fitted effect of over 35% in size. In short, it runs like this:
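Luminescent ATP signal (CellTiter-Glo) served as the viability read-out, with cytotoxicity seen as a concentration-dependent ATP drop. Cells were treated for 40 hours in complete medium. AC50 values derive from Hill-equation modelling.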

Experiment [17] in a line: Cellular Toxicity (caspase-3) Jurkat (AID 655).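 Also: cells exposed to compound for 16 h at 37 °C before reading.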 The conditions noted are these: Jurkat caspase-3 activation, luminescence, DMSO = 0%, tamoxifen = 100%; at 92.2 µM (top of the series). In short, it runs like this: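 5000 Jurkat cells/well; compound 16 hr, 37 °C; Caspase-Glo 3/7 added, 20 min RT; luminescence read. Norm: DMSO = 0%, tamoxifen 100 uM = 100%. AC50, Hill model.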

Experiment [18] is described as follows: Cell Viability - LYMP2-003 (AID 965).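 Also: cells exposed to compounds for 24 h before reading; nearly all actives have a fitted effect of over 50% in size.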 Also: potency is read from the fitted curve at half-maximal effect.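 As to activity change, negative = cytotoxicity: 0% = DMSO only and full effect = 92 µM tetraoctylammonium bromide.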 The method in brief:
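Seed 2500 lymphoblastoid cells/well; incubate 5 hr, 37 C; add compounds; incubate 24 hr, 37 C; add CellTiter-Glo, 30 min RT; read luminescence. AC50 from Hill fit.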

Experiment [19] can be described thus: qHTS assay for environmental chemicals that activate the Aryl hydrocarbon Receptor (AhR) signaling pathway (AID 651777). Also: % of control where 0% means no effect; nearly all actives have a fitted effect of over 15% in size. The conditions noted are these: 1A2-DRE human hepatoma cells, luciferase, 24 h; activation: stronger effect = higher value. The method in brief: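 Stable CYP1A2 promoter/DRE-luciferase human hepatoma line treated 24 hr; One-Glo luminescence, 30 min RT.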

Experiment [20] is described as follows: qHTS assay for small molecule agonists of the antioxidant response element (ARE) signaling pathway measured by Nrf2-dependant transcriptional activity (AID 720636; active = well fitted curve in the direction sought with a large enough effect in the repeat runs; an effect the other way counts as inactive or inconclusive;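 also: HepG2 cells with an ARE-driven luciferase reporter; % of control where 0% means no effect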). In short, it runs like this: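 Reporter gene assay, HepG2 ARE-luc: 16 hr compound, 37 C, 5% CO2; read-out luciferase luminescence.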

SMILES strings stand for the structures. Where “and” joins values, the source holds several entries; their conditions need not be identical. Identical values can stand only once. Records with an inconclusive call do not appear. Calls of active or inactive are those of the source. Unless noted, calls follow the shape of the dose curve; as a rule, active = well fitted curve in the direction sought with a large enough effect; inconclusive = small, poorly fitted or top-dose-only effect, or another doubt; inactive = no such curve, though single readings can be large; an effect the other way counts as inactive or inconclusive. A value given as a limit tells only on which side of the number the result lay.

Sequence of Thyroid hormone receptor beta (Homo sapiens) (P10828 whole entry, looked up): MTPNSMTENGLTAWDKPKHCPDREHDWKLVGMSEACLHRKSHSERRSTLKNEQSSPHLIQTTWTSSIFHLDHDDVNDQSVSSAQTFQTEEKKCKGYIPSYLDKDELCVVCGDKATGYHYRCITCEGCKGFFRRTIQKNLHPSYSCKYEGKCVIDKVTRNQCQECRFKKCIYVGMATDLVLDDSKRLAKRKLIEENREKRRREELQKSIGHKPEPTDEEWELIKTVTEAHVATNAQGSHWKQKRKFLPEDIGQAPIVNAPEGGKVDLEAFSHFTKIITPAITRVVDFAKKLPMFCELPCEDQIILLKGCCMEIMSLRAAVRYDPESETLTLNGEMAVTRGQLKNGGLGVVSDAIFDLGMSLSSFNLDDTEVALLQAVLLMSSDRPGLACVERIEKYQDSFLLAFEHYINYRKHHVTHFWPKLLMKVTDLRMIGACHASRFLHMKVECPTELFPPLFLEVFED
Sequence of Retinoic acid receptor RXR-alpha (Homo sapiens) (P19793 whole entry, looked up): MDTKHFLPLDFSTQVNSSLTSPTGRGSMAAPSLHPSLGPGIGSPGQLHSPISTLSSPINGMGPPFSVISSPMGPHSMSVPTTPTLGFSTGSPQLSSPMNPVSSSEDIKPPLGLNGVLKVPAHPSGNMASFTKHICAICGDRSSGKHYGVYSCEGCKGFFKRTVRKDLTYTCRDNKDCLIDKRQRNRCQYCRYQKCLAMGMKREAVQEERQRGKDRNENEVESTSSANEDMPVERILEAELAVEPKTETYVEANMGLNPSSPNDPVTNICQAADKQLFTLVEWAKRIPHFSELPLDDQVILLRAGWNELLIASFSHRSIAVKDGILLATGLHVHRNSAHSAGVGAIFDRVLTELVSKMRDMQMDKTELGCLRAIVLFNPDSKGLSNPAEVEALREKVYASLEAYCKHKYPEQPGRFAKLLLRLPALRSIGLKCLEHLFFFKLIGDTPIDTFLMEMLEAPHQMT
Sequence of Peroxisome proliferator-activated receptor alpha (Homo sapiens) (Q07869 whole entry, looked up): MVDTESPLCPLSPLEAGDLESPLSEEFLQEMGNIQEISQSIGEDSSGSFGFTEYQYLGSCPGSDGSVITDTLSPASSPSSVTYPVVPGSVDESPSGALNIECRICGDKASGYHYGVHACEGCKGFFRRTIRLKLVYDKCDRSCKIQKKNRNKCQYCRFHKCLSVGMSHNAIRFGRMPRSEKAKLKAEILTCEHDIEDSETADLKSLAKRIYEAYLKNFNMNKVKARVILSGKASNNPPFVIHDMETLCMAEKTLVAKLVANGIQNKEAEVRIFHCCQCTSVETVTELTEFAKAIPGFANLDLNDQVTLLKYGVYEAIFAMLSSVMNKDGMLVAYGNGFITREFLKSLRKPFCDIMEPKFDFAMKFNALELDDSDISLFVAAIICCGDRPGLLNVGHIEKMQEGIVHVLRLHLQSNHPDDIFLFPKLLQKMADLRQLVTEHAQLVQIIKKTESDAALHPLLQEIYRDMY
Sequence of Glucocorticoid receptor (Homo sapiens) (P04150 whole entry, looked up): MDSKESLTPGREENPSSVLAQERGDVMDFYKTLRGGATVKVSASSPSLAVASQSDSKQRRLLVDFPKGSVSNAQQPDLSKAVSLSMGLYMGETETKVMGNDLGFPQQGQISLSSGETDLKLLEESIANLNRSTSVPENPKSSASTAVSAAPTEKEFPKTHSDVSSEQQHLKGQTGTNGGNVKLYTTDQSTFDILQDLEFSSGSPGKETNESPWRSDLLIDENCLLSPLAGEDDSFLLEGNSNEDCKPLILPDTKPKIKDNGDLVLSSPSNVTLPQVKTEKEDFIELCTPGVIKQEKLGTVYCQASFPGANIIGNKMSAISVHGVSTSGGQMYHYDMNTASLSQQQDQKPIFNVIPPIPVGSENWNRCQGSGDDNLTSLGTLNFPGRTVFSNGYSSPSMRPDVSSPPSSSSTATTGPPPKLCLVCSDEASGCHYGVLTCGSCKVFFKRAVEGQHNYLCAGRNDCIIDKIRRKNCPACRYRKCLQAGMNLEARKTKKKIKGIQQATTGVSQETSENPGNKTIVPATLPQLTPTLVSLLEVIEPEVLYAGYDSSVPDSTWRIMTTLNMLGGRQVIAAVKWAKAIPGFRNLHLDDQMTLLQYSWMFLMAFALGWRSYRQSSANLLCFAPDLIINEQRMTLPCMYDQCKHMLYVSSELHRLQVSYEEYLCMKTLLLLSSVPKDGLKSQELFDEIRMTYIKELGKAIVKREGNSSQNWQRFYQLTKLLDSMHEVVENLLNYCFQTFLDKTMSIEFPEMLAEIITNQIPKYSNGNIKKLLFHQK

As for `CCc1cccc(CC)c1N(COC)C(=O)CCl`, the activity change, negative = cytotoxicity in experiment [1] is -5.69% (inactive). In addition, the Potency result in [2], in [3], in [4], in experiment [5], in experiment [6] and in experiment [13] was “inactive” each time. Moreover, the activation in [7] is 0.967% (inactive) and -3.2% (inactive). In addition, in [8], the compound was classed as inactive. Further, the max response in [9] is 18.2%; in experiment [10], -7.04% (inactive); in experiment [14], -2.24% (inactive) and -0.952% (inactive). For the same compound, the activity change % (negative = inhibition) in experiment [11] was -17.8% (inactive) and -7.56% (inactive). Also, the Potency in experiment [12] is 13.3 µM (active) and 24.3 µM (active).

Regarding `ClC1=C(Cl)C2(Cl)C3C(Cl)C=CC3C1(Cl)C2(Cl)Cl` (centres undefined), the values for the Potency in experiment [15], in [4] and in [18] were > 92 µM (inactive), 39.8 µM (active) and 39.8 µM (active), respectively. Also, the Potency result in experiment [16] and in experiment [13] was “inactive” in each case. Moreover, the caspase-3 activation in experiment [17] is 5.51% (inactive). For the same compound, the activation in experiment [7] is 0.68% (inactive); in experiment [19], -0.719% (inactive). Besides, the result in experiment [8] and in experiment [20] was inactive. Moreover, the figures for the max response in [9], in experiment [10] and in experiment [14] were -16.9%, -17.9% (inactive) and 4.41% (inactive), respectively. In experiment [11], the activity change % (negative = inhibition) was -18.9% (inactive).

In the case of `ClC1=C(Cl)C2(Cl)C3C4C=CC(C4)C3C1(Cl)C2(Cl)Cl` (centres undefined), the Potency is > 92 µM (inactive) in [15], 39.8 µM (active) in experiment [4], 31.6 µM (active) in [18] and 66.8 µM (active) in experiment [12]. Further, the caspase-3 activation in [17] is 6.54% (inactive). Besides, in [7], the activation was 16.6% (inactive). In addition, the compound was called inactive in experiment [8] and in experiment [20]. Further, the max response in [9] is -0.359%; in experiment [10], -13.5% (inactive). Besides, the activity change % (negative = inhibition) in experiment [11] was -26.2% (inactive). In experiment [13], the Potency result is “inactive”.

On to `c1ccc(N=Nc2ccccc2)cc1`, for which, in experiment [15], the Potency was > 92 µM (inactive). Moreover, the activity change, negative = cytotoxicity in experiment [1] was 1.26% (inactive). For the same compound, the Potency result in [16], in experiment [2], in experiment [3], in [4], in [5] and in experiment [6] was “inactive” throughout. Also, the Potency entry in experiment [18] and in experiment [13] was “inactive” throughout. The caspase-3 activation in [17] is 92% (active). Besides, the activation in [7] was 3.39% (inactive); in experiment [19], -0.472% (inactive) and 1.23% (inactive). The call in experiment [8] and in [20] was inactive. For the same compound, the max response in [9] is -17.4% and -6.96%; in experiment [10], -1.15% (inactive) and 2.93% (inactive); in experiment [14], -0.415% (inactive) and -1.69% (inactive). In experiment [11], the activity change % (negative = inhibition) was 5.03% (inactive) and -8.04% (inactive).

These data come from PubChem BioAssay (NCATS).
